A1 inh: blocks A1 activity | caspase activation, % (no concentration beside the values) | AID 2241 | MEF A1-2A-BIM cells, caspase-Glo luminescence, 3 h; percent of clofoctol signal, DMSO as zero | actives 0.51% (n = 21,000);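 active means most replicate scores above 10, or exactly half above 10 with mean activity above 10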;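 further: effector caspase 3 and 7 activity cleaving a DEVD luciferin substrate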
BJeLR viab HTS: lowers viability of BJeLR cells. BJeLR fibroblasts viability, CellTiterGlo ATP luminescence, 48 h; HRASV12, hTERT and SV40 LT/ST transformed. viability loss activity score, % (no concentration beside the values). actives 0.64% (n = 30,000); in the data active means viability loss activity score above about 50%;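 further: higher score means fewer live cells and less ATP luminescence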
An asterisk follows results filed as active; x = not tested or not shown. This is a sample that favours compounds with a hit; in the whole collection about 0.9% have one here.

SMILES	A1 inh	BJeLR viab HTS
CCN1CSC(=S)N(Cc2ccccc2)C1	-0.8	53.6*
CCC(C)(C)C(=O)NCc1ccc2c(c1)OCO2	0.4	-1.8
Cn1c2ccccc2c2cnn(CC(=O)O)c(=O)c21	0.4	-1.7
CCC(C)NC(=O)c1cc(Nc2ccc(C(C)C)cc2)nc2ccccc12 (stereo unspecified)	x	3.3
O=C1Nc2ccccc2/C1=C/C(=O)c1ccc(Cl)cc1	65.2*	64.7*
CC1CCCN(C(=O)c2ccc(NS(=O)(=O)c3cccs3)cc2)C1 (stereo unspecified)	x	-3.4
CN(C)/C=N/c1nnc(SCC(=O)c2ccc(F)cc2)s1	-0.2	1.8
CCc1ccc(N=Cc2c(O)n(-c3ccccc3)c(=O)c3ccccc23)cc1	40.7*	-5.9
Cc1ccc(SCc2cc(=O)[nH]c(Nc3nc(C)c4ccccc4n3)n2)cc1	1.1	-1.4
CCC(Sc1nc2cc3c(cc2c(=O)n1Cc1ccco1)OCO3)C(=O)Nc1ccccc1OC (stereo unspecified)	-0.6	7.3
C=CCNC(=O)c1cc2c(=O)n3cccc(C)c3nc2n(CC2CCCO2)c1=N (stereo unspecified)	0.4	13.0
N#Cc1c(-c2ccccc2)cc(-c2cccs2)nc1SCS(=O)Cc1ccccc1 (stereo unspecified)	-0.2	-6.9
CCOC(=O)CCc1c(C)c(C#N)c2nc3ccccc3n2c1Cl	x	87.8*
O=C(Cn1ncc2c3ccccc3n(Cc3ccccc3)c2c1=O)NC1CC1	-0.8	0.9
COc1cccc2c1C(c1ccc3c(c1O)C(=O)CC(C)C3O)OC2=O (stereo unspecified)	0.9	1.2
COc1cccc(NC(=O)Cn2c(=O)c3cccn3c3ccccc32)c1	-0.3	-0.5
O=C(Sc1ccccn1)N1c2ccccc2Sc2ccccc21	0.2	3.6
Cc1ccccc1OCCn1c(SCc2nc3ccccc3[nH]2)nc2ccccc21	x	-0.8
C=C1C(=O)O[C@H]2C1[C@H](OC(=O)/C(C)=C/CO)C/C(C)=C\CC[C@@]1(CO)OC21 (stereo partly specified)	-0.1	2.1
C[C@H](CO)N1C[C@H](C)[C@H](CN(C)C(=O)Nc2ccc(C(F)(F)F)cc2)Oc2ccc(NS(=O)(=O)c3cccs3)cc2C1=O	11.7*	-2.1
COC(=O)CN1C(=S)N(c2ccccc2)C(=O)C1CC(=O)Nc1ccc(F)cc1 (stereo unspecified)	x	-5.6
CCN1CCCC1CNC(=O)c1ccc2c(c1)sc1nc(-c3ccc(C)cc3)cn12 (stereo unspecified)	8.3	94.6*
COc1ccc(CCNc2nc(SCC(=O)c3ccc(F)cc3)nc3ccccc23)cc1OC	15.9*	-3.0
COc1cccc(NC(=O)Cn2ncc3c4ccccc4n(Cc4ccccc4)c3c2=O)c1	16.5*	2.7
COc1ccc(-c2csc3ncc(S(=O)(=O)c4ccc(F)c(Cl)c4)c(=O)n23)cc1OC	x	-1.3
SMILES	A1 inh	BJeLR viab HTS
C=C(C(=O)O[C@H]1C[C@]2(C)C(C(C=O)CC[C@H]2O)[C@H]2OC(=O)C(=C)[C@H]12)C(O)CO (stereo partly specified)	0.2	-2.3
COc1ccc(NC(=O)CN2C(=O)C3C4C=CC(C4)C3C2=O)cc1 (stereo unspecified)	x	9.7
CN(C)CCNC(=O)c1cc2c(s1)-c1ccc(Cl)cc1SC2	39.0*	123.3*
Cc1ccc(N(C(=O)c2ccccc2C)S(=O)(=O)c2ccc(Cl)cc2)cc1	0.9	-1.1
CCc1ccc2nc(Nc3nc4ccccc4c(=O)[nH]3)nc(C)c2c1	-3.8	87.2*
COc1ccc(CC(N)C(=O)N[C@H]2[C@@H](O)[C@H](n3cnc4c(N(C)C)ncnc43)O[C@@H]2CO)cc1 (stereo partly specified)	58.0*	19.0
Cc1ccc(-c2nn(-c3ccccc3)cc2/C=N/O)cc1	0.1	3.7
N#Cc1c(C(F)(F)F)cc(-c2cccs2)nc1S/C=C/C(=O)c1ccccc1	0.1	56.7*
COc1cc(-n2c(=O)c3ccccc3n(CC(=O)NCc3ccc(C)cc3)c2=O)cc(OC)c1OC	x	6.5
Cc1cc(C)cc(NC(=O)CN2C=NS(=O)(=O)c3ccccc32)c1	0.8	2.5
COc1ccc(C(c2ccc3cccnc3c2O)N2CCOCC2)cc1 (stereo unspecified)	42.8*	30.0
CC1(C)CC[C@]2(C(=O)O[C@@H]3O[C@H](CO)[C@@H](O)[C@H](O)[C@H]3O)CC[C@]3(C)C(=CCC4[C@@]5(C)CC[C@H](O[C@@H]6O[C@H](C(=O)O)[C@@H](O[C@@H]7O[C@H](CO)[C@@H](O)[C@H](O)[C@H]7O)[C@H](O)[C@H]6O)C(C)(C)C5CC[C@]43C)C2C1 (stereo partly specified)	0.3	1.6
COc1ccc(-n2nc3c(c2NC(=O)/C=C\c2ccc4c(c2)OCO4)CS(=O)(=O)C3)cc1	0.6	0.8
Cc1cc(C)cc(NC(=O)c2ccc3c(c2)NC(=O)c2ccccc2S3)c1	3.5	24.9
O=C1Nc2ccccc2/C1=C\c1c(Cl)[nH]c2ccccc12	1.9	27.0
COC(=O)Nc1nc2ccc(-c3n[nH]c(=O)c4ccccc34)cc2[nH]1	0.2	16.7
Cc1[nH]c2ccccc2c1Sc1ccccc1	10.5*	1.0
COc1ccc(S(=O)(=O)N2Cc3ccccc3CC2C(N)=O)cc1OC (stereo unspecified)	x	-5.3
O=C(CC12CC3CC(CC(C3)C1)C2)N1CCC(O)(c2ccc(Cl)cc2)CC1	x	3.1
